Data as given in the supplement of paper PMC7366291.
Where a name gives a salt, the structure may show the parent alone. ± gives the standard deviation or the standard deviation of the averaged measurements.

Columns and labels:
Settings in all cases: 25 µM; exposure: 24-48 hpf
[1] = system: Danio rerio Tg(wt1b:EGFP) embryo, pronephros; test: glomerular separation, fold change vs DMSO control; higher = glomeruli further apart (abnormal)
Outline: (§1)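 Dechorionated Tg(wt1b:EGFP) zebrafish embryos were incubated at 28.5°C from 24 to 48 hpf with 25 μM compound in HEPES-buffered E3 containing 0.5% DMSO and 0.003% PTU. Distances and angles between 16 manually set points on maximum projections of dorsal pronephros images were measured in Fiji, with values over 2 SD from the feature mean excluded. Each feature is a fold change relative to the mean of same-day DMSO-treated embryos.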

[2] = system: Danio rerio Tg(wt1b:EGFP) embryo, pronephros; test: glomerular width (mean of left and right), fold change vs DMSO control; higher = wider glomerulus
Outline: as §1

[3] = system: Danio rerio Tg(wt1b:EGFP) embryo, pronephros; test: fraction of imaged embryos annotated as normal kidney; higher = less nephrotoxic; extreme values may be limits of the assay
Outline: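 From 24 to 48 hpf at 28.5°C, dechorionated Tg(wt1b:EGFP) zebrafish embryos in 12-well plates were kept in 5 mM HEPES-buffered E3 with 0.003% PTU, 0.5% DMSO and 25 μM compound. Pronephroi were imaged by widefield fluorescence at 470 nm and judged by eye from maximum projections. Reported is the proportion of embryos per treatment in the normal-kidney category.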

[4] = system: Danio rerio Tg(wt1b:EGFP) embryo, pronephros; test: pronephric angle neck segment to proximal convoluted tubule (mean of left and right), fold change vs DMSO control; higher = larger pronephric angle
Outline: as §1

**Q.** Which glomerular separation [1] does the source give for O=C(O[C@@H]1C[C@@H]2C[C@H]3C[C@H](C1)N2CC3=O)c1c[nH]c2ccccc12 [Dolasetron mesilate] here?
**A.** 0.787 ± 0.28

**Q.** And the glomerular width [2]?
**A.** 1.01 ± 0.018

**Q.** And the “fraction of imaged embryos annotated as normal kidney” value (from here on “fraction of imaged embryos annotated”) [3]?
**A.** 0.75

**Q.** And the “pronephric angle neck segment” value [4]?
**A.** 0.946 ± 0.035

**Q.** Which results are given for Clc1ccc2c(c1)CCc1cccnc1C2=C1CCNCC1 [Desloratadine]?
**A.** glomerular separation [1]: 0.811 ± 0.28; glomerular width [2]: 0.94 ± 0.011; fraction of imaged embryos annotated as normal kidney [3]: 0.917; pronephric angle neck segment [4]: 1.06 ± 0.044

**Q.** For NC(=O)NC1NC(=O)NC1=O (configuration not stated) [Allantoin], which glomerular separation [1] is on record?
**A.** 0.881 ± 0.25

**Q.** What about the glomerular width [2] of the same compound?
**A.** 0.9104 ± 0.001

**Q.** What about the “fraction of imaged embryos annotated” value [3] of the same compound?
**A.** 0.917

**Q.** What about the “pronephric angle neck segment” value [4] of the same compound?
**A.** 0.981 ± 0.024

**Q.** Which results are given for COc1ccc(CC2c3cc(OC)c(OC)cc3CC[N+]2(C)CCC(=O)OCCCCCOC(=O)CC[N+]2(C)CCc3cc(OC)c(OC)cc3C2Cc2ccc(OC)c(OC)c2)cc1OC (configuration not stated) [Atracurium besylate]?
**A.** glomerular separation [1]: 1.2 ± 0.6; glomerular width [2]: 0.944 ± 0.012; fraction of imaged embryos annotated as normal kidney [3]: 0.917; pronephric angle neck segment [4]: 0.954 ± 0.016

**Q.** What does the source list for Cc1cccc(Nc2ccncc2S(=O)(=O)NC(=O)NC(C)C)c1 [Torsemide]?
**A.** glomerular separation [1]: 1.12 ± 0.3; glomerular width [2]: 0.95 ± 0.015; fraction of imaged embryos annotated as normal kidney [3]: 1; pronephric angle neck segment [4]: 0.905 ± 0.03

**Q.** With COc1ccnc(C[S+]([O-])c2nc3cc(OC(F)F)ccc3[nH]2)c1OC (configuration not stated) [Pantoprazole sodium] as the compound, how does the glomerular separation [1] read?
**A.** 1.04 ± 0.33

**Q.** And the glomerular width [2]?
**A.** 1.042 ± 0.0056

**Q.** And the “fraction of imaged embryos annotated” value [3]?
**A.** 0.833

**Q.** And the “pronephric angle neck segment” value [4]?
**A.** 1.062 ± 0.0021

**Q.** Which glomerular separation [1] does the source give for CN1CCCC(CC2c3ccccc3Sc3ccccc32)C1 (configuration not stated) [Metixene hydrochloride] here?
**A.** 0.961 ± 0.25

**Q.** And the glomerular width [2]?
**A.** 1 ± 0.021

**Q.** What about the “fraction of imaged embryos annotated” value [3] of the same compound?
**A.** 1

**Q.** What about the “pronephric angle neck segment” value [4] of the same compound?
**A.** 0.953 ± 0.044

**Q.** For CN(C)CCN(Cc1cccs1)c1ccccn1 [Methapyrilene hydrochloride], which glomerular separation [1] is on record?
**A.** 0.984 ± 0.37

**Q.** And the glomerular width [2]?
**A.** 0.99 ± 0.077

**Q.** And the “fraction of imaged embryos annotated” value [3]?
**A.** 0.917

**Q.** What about the “pronephric angle neck segment” value [4] of the same compound?
**A.** 0.9838 ± 0.0071

**Q.** C[C@@H]1[C@H](O)[C@@H](C)/C=C/C=C/C=C/C=C/C=C/C=C/C=C/[C@H](O[C@@H]2O[C@H](C)[C@@H](O)[C@H](N)[C@@H]2O)C[C@@H]2O[C@](O)(C[C@@H](O)C[C@@H](O)[C@H](O)CC[C@@H](O)C[C@@H](O)CC(=O)O[C@H]1C)C[C@H](O)[C@H]2C(=O)O [Amphotericin B] was tested. Which glomerular separation [1] did it give?
**A.** 3.69 ± 2.9

**Q.** What about the glomerular width [2] of the same compound?
**A.** 0.907 ± 0.13

**Q.** And the “fraction of imaged embryos annotated” value [3]?
**A.** 0

**Q.** What about the “pronephric angle neck segment” value [4] of the same compound?
**A.** 1.59 ± 0.016

**Q.** What does the source list for CC(C)(C)NCC(O)c1ccc(O)c(CO)c1 (configuration not stated) [Salbutamol]?
**A.** glomerular separation [1]: 1.15 ± 0.52; glomerular width [2]: 1.05 ± 0.013; fraction of imaged embryos annotated as normal kidney [3]: 0.833; pronephric angle neck segment [4]: 1.04 ± 0.041

**Q.** How did the glomerular separation [1] turn out when CNCC(O)c1ccc(OC(=O)C(C)(C)C)c(OC(=O)C(C)(C)C)c1 (configuration not stated) [Dipivefrin hydrochloride] was run?
**A.** 0.794 ± 0.16

**Q.** And the glomerular width [2]?
**A.** 1.04 ± 0.036

**Q.** What about the “fraction of imaged embryos annotated” value [3] of the same compound?
**A.** 0.833

**Q.** What about the “pronephric angle neck segment” value [4] of the same compound?
**A.** 1.03 ± 0.081

**Q.** With CCOC(=O)n1ccn(C)c1=S [Carbimazole] as the compound, how does the glomerular separation [1] read?
**A.** 1.35 ± 0.58

**Q.** What about the glomerular width [2] of the same compound?
**A.** 0.997 ± 0.029

**Q.** What about the “fraction of imaged embryos annotated” value [3] of the same compound?
**A.** 0.667

**Q.** What about the “pronephric angle neck segment” value [4] of the same compound?
**A.** 1.052 ± 0.0026

**Q.** What does the source list for COc1ccc(NS(=O)(=O)c2ccc(N)cc2)nn1 [Sulfamethoxypyridazine]?
**A.** glomerular separation [1]: 0.681 ± 0.15; glomerular width [2]: 1.03 ± 0.1; fraction of imaged embryos annotated as normal kidney [3]: 1; pronephric angle neck segment [4]: 1.006 ± 0.0011

**Q.** What does the source list for CN(C)CCCO[C@@H]1[C@H]2OC(C)(C)O[C@H]2O[C@@H]1[C@H](O)CO [Amiprilose hydrochloride]?
**A.** glomerular separation [1]: 1.12 ± 0.66; glomerular width [2]: 1.08 ± 0.071; fraction of imaged embryos annotated as normal kidney [3]: 0.667; pronephric angle neck segment [4]: 1 ± 0.02

**Q.** Which results are given for CC(C)(C(=O)O)c1ccc(C(O)CCCN2CCC(C(O)(c3ccccc3)c3ccccc3)CC2)cc1 (configuration not stated) [Fexofenadine hydrochloride]?
**A.** glomerular separation [1]: 0.859 ± 0.33; glomerular width [2]: 1.12 ± 0.028; fraction of imaged embryos annotated as normal kidney [3]: 0.833; pronephric angle neck segment [4]: 0.956 ± 0.033

**Q.** With CC(NCCc1ccc(O)cc1)C(O)c1ccc(O)cc1 (configuration not stated) [Ritodrine hydrochloride] as the compound, how does the glomerular separation [1] read?
**A.** 1.03 ± 0.28

**Q.** What about the glomerular width [2] of the same compound?
**A.** 0.952 ± 0.012

**Q.** And the “fraction of imaged embryos annotated” value [3]?
**A.** 0.833

**Q.** What about the “pronephric angle neck segment” value [4] of the same compound?
**A.** 1.038 ± 0.0019

**Q.** Which results are given for CC[C@H]1OC(=O)[C@H](C)[C@@H](O[C@H]2C[C@@](C)(OC)[C@@H](O)[C@H](C)O2)[C@H](C)[C@@H](O[C@@H]2O[C@H](C)C[C@H](N(C)C)[C@H]2O)[C@](C)(OC)C[C@@H](C)C(=O)[C@H](C)[C@@H](O)[C@]1(C)O [Clarithromycin]?
**A.** glomerular separation [1]: 0.802 ± 0.28; glomerular width [2]: 0.909 ± 0.043; fraction of imaged embryos annotated as normal kidney [3]: 1; pronephric angle neck segment [4]: 1.06 ± 0.039

**Q.** With CCCOc1cc(N)ccc1C(=O)OCCN(CC)CC [Propoxycaine hydrochloride] as the compound, how does the glomerular separation [1] read?
**A.** 0.859 ± 0.24

**Q.** What about the glomerular width [2] of the same compound?
**A.** 0.982 ± 0.023

**Q.** What about the “fraction of imaged embryos annotated” value [3] of the same compound?
**A.** 0.917

**Q.** And the “pronephric angle neck segment” value [4]?
**A.** 1.01 ± 0.023

**Q.** How did the glomerular separation [1] turn out when C[C@]12CCC(=O)C=C1CC[C@@H]1[C@@H]2[C@@H](O)C[C@@]2(C)[C@H]1CC[C@]2(O)C(=O)CO [Hydrocortisone base] was run?
**A.** 1.25 ± 0.65

**Q.** What about the glomerular width [2] of the same compound?
**A.** 1.16 ± 0.081

**Q.** And the “fraction of imaged embryos annotated” value [3]?
**A.** 0.5

**Q.** What about the “pronephric angle neck segment” value [4] of the same compound?
**A.** 0.95 ± 0.064

**Q.** How did the glomerular separation [1] turn out when COC(=O)C1=C(C)NC(C)=C(C(=O)OC2CCCN(Cc3ccccc3)C2)C1c1cccc([N+](=O)[O-])c1 (configuration not stated) [Benidipine hydrochloride] was run?
**A.** 4.55 ± 0.53

**Q.** What about the glomerular width [2] of the same compound?
**A.** 0.7 ± 0.061

**Q.** What about the “fraction of imaged embryos annotated” value [3] of the same compound?
**A.** 0

**Q.** What about the “pronephric angle neck segment” value [4] of the same compound?
**A.** 0.99 ± 0.056

**Q.** CCOC(=O)O[C@]1(C(=O)COC(=O)CC)CC[C@H]2[C@@H]3CCC4=CC(=O)C=C[C@]4(C)[C@H]3[C@@H](O)C[C@@]21C [Prednicarbate] was tested. Which glomerular separation [1] did it give?
**A.** 1.89 ± 0.71

**Q.** And the glomerular width [2]?
**A.** 1.11 ± 0.066

**Q.** And the “fraction of imaged embryos annotated” value [3]?
**A.** 0.417

**Q.** What about the “pronephric angle neck segment” value [4] of the same compound?
**A.** 1.03 ± 0.058

**Q.** Which results are given for O=C(O)CCC(=O)c1ccc(-c2ccccc2)cc1 [Fenbufen]?
**A.** glomerular separation [1]: 6.73 ± 2.4; glomerular width [2]: 0.729 ± 0.11; fraction of imaged embryos annotated as normal kidney [3]: 0.0909; pronephric angle neck segment [4]: 1.32 ± 0.18

**Q.** Which glomerular separation [1] does the source give for O=c1n(CCCN2CCN(c3cccc(Cl)c3)CC2)nc2ccccn12 [Trazodone hydrochloride] here?
**A.** 1.2 ± 0.34

**Q.** What about the glomerular width [2] of the same compound?
**A.** 0.97 ± 0.015

**Q.** And the “fraction of imaged embryos annotated” value [3]?
**A.** 1

**Q.** What about the “pronephric angle neck segment” value [4] of the same compound?
**A.** 0.997 ± 0.0034
